Experimental findings from PubChem BioAssay (EPA / NIEHS) are described below.

Read-out in experiment [1]: glucuronosyltransferase (UGT1A1), UGT1A1 (gene 54658)
As to the kind of experiment: CLD_UGT1A1_6hr: CellzDirect (CLD) Gene Expression Assay for glucuronosyltransferase (UGT1A1) at 6 hours (AID 2283672). Put shortly:
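Primary human hepatocytes from two donor preparations, dosed with fresh solutions in 0.2% DMSO, harvested at 6 h. UGT1A1 mRNA measured by qNPA chemiluminescence; induction fitted upward versus DMSO.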

Read-out in experiment [2]: Cytochrome P450 2B6 (Homo sapiens) (UniProt P20813)
As to the kind of experiment: CLD_CYP2B6_6hr: CellzDirect (CLD) Gene Expression Assay for xenobiotic metabolism (CYP2B6) at 6 hours (AID 2283677).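 Further: actives raise CYP2B6 transcript above DMSO baseline so AC50 marks an inducer.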 In outline: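 Primary human hepatocytes dosed with chemicals at multiple concentrations, vehicle 0.2% DMSO; CYP2B6 mRNA induction measured 6 h after dosing by quantitative nuclease protection assay with chemiluminescence, gain of signal fitted relative to DMSO.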

Read-out in experiment [3]: Cytochrome P450 2C19 (Homo sapiens) (UniProt P33261)
As to the kind of experiment: CLD_CYP2C19_6hr: CellzDirect (CLD) Gene Expression Assay for xenobiotic metabolism (CYP2C19) at 6 hours (AID 2283678). In outline: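 Primary human hepatocytes from two donor preparations were dosed daily, with 0.2% DMSO as vehicle, and harvested 6 h after dosing. CYP2C19 mRNA induction was measured by qNPA chemiluminescence and fitted as gain of signal against DMSO.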

Experiment [4] in a line: CCTE_Padilla_ZF_144hpf_TERATOSCORE: (Legacy) CCTE's 144 Hour Post-fertilization zebrafish Assay Teratoscore, Padilla Lab (AID 2283679; active means hit-call score of the fitted dose curve at least 0.9, where 1 is the maximum; inactive means score below 0.9;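 on AC50: zebrafish embryos with chorions exposed by immersion from 6-8 hpf to 5 dpf with daily renewal; teratogenicity score from eye scoring of death hatching and malformations at 144 hpf; higher score means more developmental defects relative to DMSO baseline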). Put shortly:
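Larvae scored by eye at 144 hpf for death, hatching and malformations after a day in clean Hanks'. Before that, daily-renewed exposure at 80 uM (0.4% DMSO, 26C) from roughly 6-8 hpf through 5 dpf, 4 embryos per chemical.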

Read-out in experiment [5]: xenobiotic metabolism (CYP1A2), CYP1A2 (gene 1544)
As to the kind of experiment: CLD_CYP1A2_24hr: CellzDirect (CLD) Gene Expression Assay for xenobiotic metabolism (CYP1A2) at 24 hours (AID 2283683). In outline: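 Primary human hepatocytes from two donor preparations dosed daily with multiple concentrations of chemical, 0.2% DMSO vehicle. CYP1A2 mRNA at 24 h quantified by qNPA chemiluminescence; gain of signal analyzed relative to DMSO. Cytotoxicity flagged by phase-contrast morphology.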

Read-out in experiment [6]: ABC Transporter (ABCB1), ABCB1 (gene 5243)
As to the kind of experiment: CLD_ABCB1_24hr: CellzDirect (CLD) Gene Expression Assay for ABC Transporter (ABCB1) at 24 hours (AID 2283684). In outline:
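Primary human hepatocytes, two donor preparations, dosed daily with fresh solutions; vehicle 0.2% DMSO; harvested at 24 h. ABCB1 mRNA measured by quantitative nuclease protection assay (chemiluminescence); morphology-based cytotoxicity annotated.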

Read-out in experiment [7]: Broad substrate specificity ATP-binding cassette transporter ABCG2 (Homo sapiens) (UniProt Q9UNQ0)
In words: CLD_ABCG2_24hr: CellzDirect (CLD) Gene Expression Assay for ABC Transporter (ABCG2) at 24 hours (AID 2283685). In outline:
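Primary human hepatocytes were dosed daily with ToxCast chemicals at multiple concentrations (vehicle 0.2% DMSO). ABCG2 mRNA was measured at 24 h by qNPA chemiluminescence; induction was scored as gain of signal versus DMSO.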

Read-out in experiment [8]: ABC Transporter (ABCB11), ABCB11 (gene 8647)
In words: CLD_ABCB11_48hr: CellzDirect (CLD) Gene Expression Assay for ABC Transporter (ABCB11) at 48 hours (AID 2283697). In outline: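 Primary human hepatocytes from two donor preparations dosed daily for two days at multiple concentrations; 0.2% DMSO vehicle. ABCB11 mRNA at 48 h by quantitative nuclease protection assay, chemiluminescence; fitted for induction versus DMSO.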

Read-out in experiment [9]: Cytochrome P450 2B6 (Homo sapiens) (UniProt P20813)
As to the kind of experiment: CLD_CYP2B6_48hr: CellzDirect (CLD) Gene Expression Assay for xenobiotic metabolism (CYP2B6) at 48 hours (AID 2283699).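 Further: actives raise transcript level above DMSO so potency reflects induction.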 In outline: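 Primary human hepatocytes dosed daily for two days over multiple concentrations, 0.2% DMSO vehicle; CYP2B6 mRNA quantified at 48 h by qNPA chemiluminescence. Induction fitted as gain of signal versus DMSO; cytotoxicity annotated by morphology.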

Read-out in experiment [10]: Cytochrome P450 2C9 (Homo sapiens) (UniProt P11712)
As to the kind of experiment: CLD_CYP2C9_48hr: CellzDirect (CLD) Gene Expression Assay for xenobiotic metabolism (CYP2C9) at 48 hours (AID 2283701; active means hit-call score of the fitted dose curve at least 0.9, where 1 is the maximum; inactive means score below 0.9). In outline:
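Primary human hepatocytes (two donor preparations) dosed daily for two days with test chemicals, 0.2% DMSO vehicle; harvested at 48 h. mRNA induction quantified by qNPA chemiluminescence, fitted for gain of signal against DMSO baseline; cytotoxicity annotated from phase-contrast morphology.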

Experiment [11] can be described thus: CLD_ACTIN_48hr: CellzDirect (CLD) Gene Expression Assay for Baseline Control (Actin) at 48 hours (AID 2283702). In outline:
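Primary human hepatocytes (two donor preparations) dosed daily for two days with ToxCast chemicals at multiple concentrations versus 0.2% DMSO vehicle; harvested at 48 h. Actin mRNA measured as a background control by quantitative nuclease protection assay with chemiluminescence.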

Read-out in experiment [12]: xenobiotic metabolism (CYP1A2), CYP1A2 (gene 1544)
In words: CLD_CYP1A2_48hr: CellzDirect (CLD) Gene Expression Assay for xenobiotic metabolism (CYP1A2) at 48 hours (AID 2283703). Put shortly: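 Primary human hepatocytes from two donor preparations were dosed daily for two days at multiple concentrations in 0.2% DMSO vehicle. CYP1A2 mRNA was measured at 48 hours by chemiluminescent quantitative nuclease protection assay, with gain of signal fitted versus DMSO and cytotoxicity annotated from morphology.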

Read-out in experiment [13]: Glyceraldehyde-3-phosphate dehydrogenase (Homo sapiens) (UniProt P04406)
In words: CLD_GAPDH_48hr: CellzDirect (CLD) Gene Expression Assay for Baseline Control (Glyceraldehyde 3-phosphate dehydrogenase) at 48 hours (AID 2283706).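 Further: active means higher GAPDH mRNA than DMSO vehicle.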 In outline:
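Primary human hepatocytes dosed daily for two days with fresh chemical at multiple concentrations, 0.2% DMSO vehicle; GAPDH mRNA measured at 48 h by quantitative nuclease protection assay with chemiluminescence, fitted upward relative to DMSO as background control.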

Read-out in experiment [14]: xenobiotic metabolism (CYP1A1), CYP1A1 (gene 1543)
As to the kind of experiment: CLD_CYP1A1_24hr: CellzDirect (CLD) Gene Expression Assay for xenobiotic metabolism (CYP1A1) at 24 hours (AID 2283673).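 Further: CYP1A1 mRNA level by quantitative nuclease protection with chemiluminescence.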 Put shortly:
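Primary human hepatocytes dosed daily with fresh solutions in 0.2% DMSO vehicle. mRNA measured at 24 h by quantitative nuclease protection assay with chemiluminescence; gain-of-signal fit versus DMSO, with morphology-based cytotoxicity flags.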

Read-out in experiment [15]: Cytochrome P450 3A4 (Homo sapiens) (UniProt P08684)
In words: CLD_CYP3A4_24hr: CellzDirect (CLD) Gene Expression Assay for xenobiotic metabolism (CYP3A4) at 24 hours (AID 2283689). In outline: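 Primary human hepatocytes from two donors dosed daily with fresh compound for two days, 0.2% DMSO vehicle. CYP3A4 mRNA at 24 hr by qNPA chemiluminescence; gain-of-signal fit versus DMSO, cytotoxicity flagged by morphology.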

Read-out in experiment [16]: Cytochrome P450 3A4 (Homo sapiens) (UniProt P08684)
In words: CLD_CYP3A4_48hr: CellzDirect (CLD) Gene Expression Assay for xenobiotic metabolism (CYP3A4) at 48 hours (AID 2283698). Put shortly:
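Primary human hepatocytes from two donor preparations dosed daily for two days with multiple chemical concentrations, 0.2% DMSO vehicle. CYP3A4 mRNA at 48 h by quantitative nuclease protection assay, chemiluminescence, positive fit versus DMSO; cytotoxicity flagged morphologically.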

Read-out in experiment [17]: xenobiotic metabolism (CYP1A1), CYP1A1 (gene 1543)
In words: CLD_CYP1A1_48hr: CellzDirect (CLD) Gene Expression Assay for xenobiotic metabolism (CYP1A1) at 48 hours (AID 2283705). Put shortly: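 Primary human hepatocytes from two donors dosed daily for two days at multiple concentrations, 0.2% DMSO vehicle; CYP1A1 mRNA induction at 48 h by qNPA chemiluminescence. Cytotoxicity noted by phase-contrast morphology.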

Read-out in experiment [18]: ABC Transporter (ABCB1), ABCB1 (gene 5243)
As to the kind of experiment: CLD_ABCB1_48hr: CellzDirect (CLD) Gene Expression Assay for ABC Transporter (ABCB1) at 48 hours (AID 2283695). Put shortly:
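Primary human hepatocytes from two donor preparations dosed daily on two consecutive days with 0.2% DMSO vehicle. Harvest at 48 h. ABCB1 mRNA quantified by qNPA with chemiluminescence and fitted for gain of signal versus DMSO.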

Read-out in experiment [19]: glucuronosyltransferase (UGT1A1), UGT1A1 (gene 54658)
As to the kind of experiment: CLD_UGT1A1_24hr: CellzDirect (CLD) Gene Expression Assay for glucuronosyltransferase (UGT1A1) at 24 hours (AID 2283696). In outline:
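Primary human hepatocytes from two donor preparations were dosed (0.2% DMSO vehicle) and harvested at 24 h; UGT1A1 mRNA induction was quantified by chemiluminescent qNPA, fitted as gain relative to DMSO.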

Values joined by “and” are separate entries in the source; they are usually repeats but may differ in a detail not shown here. Identical values can stand only once. Records with an inconclusive call do not appear. Some compounds were tested as several samples or in several runs, with calls that do not always agree. Active and inactive are the calls of the source. How the source made its calls, unless noted: active means hit-call score of the fitted dose curve at least 0.9, where 1 is the maximum; inconclusive means response in the unintended direction; inactive means score below 0.9.

Sequence of Cytochrome P450 3A4 (Homo sapiens) (P08684 whole entry, looked up): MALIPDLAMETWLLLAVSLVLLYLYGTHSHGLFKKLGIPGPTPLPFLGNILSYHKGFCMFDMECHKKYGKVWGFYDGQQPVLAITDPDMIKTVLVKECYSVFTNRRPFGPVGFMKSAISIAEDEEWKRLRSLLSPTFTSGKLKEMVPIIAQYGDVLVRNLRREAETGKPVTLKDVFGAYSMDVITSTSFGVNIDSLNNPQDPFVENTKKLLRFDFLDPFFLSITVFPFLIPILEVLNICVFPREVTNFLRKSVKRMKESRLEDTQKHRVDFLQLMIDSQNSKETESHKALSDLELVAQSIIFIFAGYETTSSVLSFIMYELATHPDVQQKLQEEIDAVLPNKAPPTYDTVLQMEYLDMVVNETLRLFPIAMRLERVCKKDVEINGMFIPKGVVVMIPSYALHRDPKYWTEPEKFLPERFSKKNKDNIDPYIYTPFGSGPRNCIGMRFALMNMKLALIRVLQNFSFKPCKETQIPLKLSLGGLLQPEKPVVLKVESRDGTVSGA
Sequence of Broad substrate specificity ATP-binding cassette transporter ABCG2 (Homo sapiens) (Q9UNQ0 whole entry, looked up): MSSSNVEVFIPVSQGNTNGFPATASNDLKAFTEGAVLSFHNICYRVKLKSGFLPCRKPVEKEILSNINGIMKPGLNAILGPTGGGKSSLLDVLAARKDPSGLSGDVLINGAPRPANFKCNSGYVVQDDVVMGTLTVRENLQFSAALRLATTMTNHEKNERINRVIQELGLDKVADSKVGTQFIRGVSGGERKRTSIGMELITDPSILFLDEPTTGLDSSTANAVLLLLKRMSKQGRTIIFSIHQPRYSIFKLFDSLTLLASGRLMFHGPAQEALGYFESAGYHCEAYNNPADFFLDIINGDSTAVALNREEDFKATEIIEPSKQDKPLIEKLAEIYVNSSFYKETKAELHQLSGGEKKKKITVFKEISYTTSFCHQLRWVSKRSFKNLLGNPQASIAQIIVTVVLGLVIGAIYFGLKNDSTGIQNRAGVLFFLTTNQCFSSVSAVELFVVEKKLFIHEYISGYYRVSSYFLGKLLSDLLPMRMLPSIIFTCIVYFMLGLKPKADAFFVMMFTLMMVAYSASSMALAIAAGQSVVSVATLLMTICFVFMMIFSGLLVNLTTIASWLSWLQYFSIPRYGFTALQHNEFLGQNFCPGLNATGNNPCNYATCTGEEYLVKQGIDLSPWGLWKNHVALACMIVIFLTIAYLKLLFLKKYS
Sequence of Glyceraldehyde-3-phosphate dehydrogenase (Homo sapiens) (P04406 whole entry, looked up): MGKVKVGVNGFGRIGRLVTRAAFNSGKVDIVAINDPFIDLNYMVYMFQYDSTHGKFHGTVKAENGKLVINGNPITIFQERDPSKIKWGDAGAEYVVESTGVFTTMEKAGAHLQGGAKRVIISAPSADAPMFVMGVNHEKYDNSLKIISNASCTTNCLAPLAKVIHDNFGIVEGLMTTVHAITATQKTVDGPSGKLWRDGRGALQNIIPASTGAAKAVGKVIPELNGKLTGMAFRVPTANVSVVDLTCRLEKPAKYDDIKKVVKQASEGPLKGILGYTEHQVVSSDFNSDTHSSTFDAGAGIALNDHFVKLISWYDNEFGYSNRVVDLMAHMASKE
Sequence of Cytochrome P450 2C19 (Homo sapiens) (P33261 whole entry, looked up): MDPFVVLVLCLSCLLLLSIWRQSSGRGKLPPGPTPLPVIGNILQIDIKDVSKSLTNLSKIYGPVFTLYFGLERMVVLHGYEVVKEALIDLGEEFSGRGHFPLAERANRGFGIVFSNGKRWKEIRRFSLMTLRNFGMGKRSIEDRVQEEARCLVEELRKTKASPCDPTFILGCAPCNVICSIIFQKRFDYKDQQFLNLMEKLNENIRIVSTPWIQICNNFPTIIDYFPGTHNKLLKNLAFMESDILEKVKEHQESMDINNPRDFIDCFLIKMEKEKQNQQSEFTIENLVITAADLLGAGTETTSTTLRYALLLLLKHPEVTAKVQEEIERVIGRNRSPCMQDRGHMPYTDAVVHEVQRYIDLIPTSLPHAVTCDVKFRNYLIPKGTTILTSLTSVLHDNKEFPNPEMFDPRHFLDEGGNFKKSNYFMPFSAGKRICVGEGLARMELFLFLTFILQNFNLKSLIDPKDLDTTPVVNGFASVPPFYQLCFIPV

For the molecule `CCON=C(CC)C1=C(O)CC(c2c(C)cc(C)cc2C)CC1=O` (centres undefined), the molecule was called inactive in [1], in [2], in experiment [3], in experiment [5], in experiment [6] and in experiment [7]. For the same molecule, the result in [8], in experiment [9], in experiment [10], in [11], in [12] and in [13] was inactive. The AC50 in [4] was 64.2 µM (active).

Consider `N#Cc1nn(-c2c(Cl)cc(C(F)(F)F)cc2Cl)c(N)c1S(=O)C(F)(F)F` (centres undefined), for which the call in experiment [1], in [14], in experiment [6], in experiment [7], in experiment [11] and in experiment [17] was inactive. The molecule was called inactive in experiment [13]. Moreover, the AC50 is 31.1 µM (active) in experiment [4], 1.89 µM (active) in [15], 1.1 µM (active) in [16] and 1.9 µM (active) in experiment [9].

As to `CCCCNC(=O)OCC#CI`, the result in experiment [1], in experiment [14], in experiment [5], in [6], in experiment [7] and in experiment [16] was inactive. The molecule was called inactive in experiment [9], in [11], in [12], in experiment [17] and in experiment [13]. In addition, in experiment [4], the AC50 is 0.664 µM (active).

Consider `CCOc1cc(Oc2ccc(C(F)(F)F)cc2Cl)ccc1[N+](=O)[O-]`, for which the molecule was classed as inactive in experiment [1]. Further, the AC50 in experiment [14] was 4.84 µM (active); in experiment [4], 13 µM (active); in [5], 5.69 µM (active); in experiment [16], 5.16 µM (active); in [9], 1.83 µM (active); in [12] it was 0.845 µM (active). Also, the AC50 in experiment [17] was 1.01 µM (active).

As for `CCCN(CCC)c1c([N+](=O)[O-])cc(S(N)(=O)=O)cc1[N+](=O)[O-]`, the outcome in [1], in experiment [6], in [18], in experiment [19] and in experiment [12] was inactive. The AC50 in [14] is 4.81 µM (active); in [4] it was 15.8 µM (active) and 15.6 µM (active); in experiment [16], 10 µM (active); in [17], 28.9 µM (active).

For the molecule `CC(Oc1ccc(Cl)cc1Cl)C(=O)O` (centres undefined), the molecule was classed as inactive in experiment [1], in experiment [14], in [6], in [7], in [16] and in [9]. Moreover, the molecule was called inactive in experiment [10], in [12] and in experiment [13]. The concentration at half-maximal activity (AC50) in experiment [4] was 0.67 µM (active).

In the case of `O=C(O)c1nc(Cl)ccc1Cl`, the call in experiment [1], in experiment [3], in [4], in experiment [5], in experiment [16] and in experiment [10] was inactive. Moreover, the AC50 in experiment [5] is 9.48 µM (active); in experiment [8], 6.55 µM (active); in [9] it was 4.4 µM (active); in [12], 7.28 µM (active); in experiment [17], 4.17 µM (active).

The AC50 is the midpoint of the concentration-response curve, whichever way the signal moves.
